We go through 32 molecules from PubChem BioAssay (NCI).

SMILES strings stand for the structures. The panel holds about 83,000 compounds, 20% with a hit somewhere; the sample as a whole holds those more often.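 Results are percent growth after 48 hours of single-concentration exposure. 100 means growth as in untreated cells, lower positive values show inhibition; negative values down to -100 show cell death.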 Active and inactive are the calls of the source. Rule for the calls: active = growth percent below 10; inactive = the rest.

In one test the test system is KM12 colon. Description: NCI-60 one-dose screen, 48 h (100 = growth as untreated, 0 = no growth, -100 = all killed). Particulars: 10 µM.
Consider `O=c1cc(-c2ccccc2)oc2cc(OCCCCNCc3ccccc3)cc(O)c12`, for which the growth was 23.8% (inactive).
The same measure, in the same setting: as for `COc1ccccc1[C@H]1C(C(=O)c2ccc(Cl)cc2)C2(N[C@@H]1c1ccccc1)C(=O)Nc1ccc(Cl)cc12` (some centres not stated), the figure is 9.71% (active).
The same measure, in the same setting: then `N#Cc1c(Cl)nc(SCc2ccc(F)cc2)nc1-c1ccc(F)cc1`, with 91.6% (inactive); and `Cc1cc2c(c(O)c1Br)-c1ncoc1C(=O)[C@]1(C)CC[C@H](C(C)C)[C@H]21`, with 20% (inactive).
Still for that read-out and setting: then `O=C1Nc2ccc(Cl)cc2/C1=C/c1ccc(OCc2ccccn2)cc1`, with 78.8% (inactive); and `O=c1[nH]c2ccccc2cc1CSc1ccc(Nc2nccc(-c3ccc4c(c3)OCO4)n2)cc1`, with 74.2% (inactive).

The test system of another test is MDA-MB-468 breast. The description is as above. Particulars: 10 µM.
For the molecule `CN1C(=O)N(C)C2SC(N/N=C/C=C/c3ccccc3)=NC21` (configuration not stated), the growth is -4.12% (active).
Still for that read-out and setting: as for `Cc1ccc(NC(=O)c2ccc(-n3c(=O)[nH]c4ccccc4c3=O)cc2)cc1`, the figure is 82.2% (inactive).
The same measure, in the same setting: as for `COc1cccc(/C=N/NC(=O)c2ccc3nc(-c4ccc(Cl)cc4)[nH]c3c2)c1O`, the figure is -96.1% (active); as for `COc1ccc2ncc(C#Cc3cncc(C(=O)Nc4ccc(CN5CCN(C)CC5)c(C(F)(F)F)c4)c3)n2n1`, -91.1% (active); as for `CCN1CCN(c2ccc(NC(=O)Nc3ccc(-c4cc(C(=O)NC(C)C)c5ncccc5n4)cc3)cc2C(F)(F)F)CC1`, -91.1% (active).
Still for that read-out and setting: as for `O=C(c1ccc(Cl)cc1)C1[C@H](c2ccccc2Br)[C@@H](c2ccccc2)NC12C(=O)Nc1ccccc12` (some centres not stated), the figure is -45.9% (active); as for `CN1CCN(c2ccc(Nc3nc(NCCCNC(=O)C4CCCCC4)c4sccc4n3)cc2)CC1`, 49.1% (inactive); as for `CC1(c2ccccc2)NC(=O)N(CC(=O)Nc2ccc(C(=O)/C=C/c3ccc(Cl)cc3)cc2)C1=O` (configuration not stated), -9.47% (active).
Consider `CC(C)c1ccc(C(=O)Nc2sc3c(c2C(N)=O)CCC(=O)C3=O)cc1`, for which the growth was 94.8% (inactive).
Still for that read-out and setting: as for `O=c1c2ccccc2nc(COc2ccccc2)n1/N=C/c1ccc(N2CCOCC2)cc1`, the figure is 117% (inactive); as for `CCN1CCN(Cc2ccc(NC(=O)c3cccc(-n4cc(-c5ccc(NC(C)=O)nc5)nn4)c3)cc2C(F)(F)F)CC1`, 74% (inactive); as for `CCOC(=O)C1NN(c2ccc(S(N)(=O)=O)cc2)c2nc3nc(-c4cccs4)cc(-c4cccs4)c3c(=O)n21` (configuration not stated), 99.5% (inactive).
Same read-out and setting: then `CN(CCF)c1ccc(/C=C/C(=O)c2ccc(N)cc2O)cc1`, with 51.4% (inactive); and `CC1(C)CC[C@]2(C(=O)O)CC[C@]3(C)C(=CC[C@@H]4[C@@]5(C)C/C(=C/c6ccncc6)[C@H](O)C(C)(C)[C@@H]5CC[C@]43C)[C@@H]2C1`, with 5.27% (active).
Same read-out and setting: as for `CN(C)c1cccc2c(S(=O)(=O)Nc3cccc(-c4csc(NC(=O)CCCCCN5CCN(c6cc7c(cc6F)C(=O)N(C6CCC(=O)NC6=O)C7=O)CC5)n4)c3)cccc12` (configuration not stated), the figure is 59.7% (inactive); as for `O=C(CSc1nnc(-c2ccc3nc(-c4ccccc4)[nH]c3c2)o1)Nc1ccc(Br)cc1`, 83.2% (inactive).
As for `CCNCCCn1c2c(c3cc(OC)c(OC)cc3c1=O)C(=O)c1cc3c(nc1-2)OCO3`, the growth was -36.2% (active).
Still for that read-out and setting: then `Cn1c(O)c(N=Nc2nc(-c3cc4ccccc4oc3=O)cs2)c2cc(Br)ccc21`, with 41.8% (inactive); and `Cc1ccc(CSc2nc(-c3ccc(F)cc3)c(C#N)c(=O)[nH]2)cc1`, with 126% (inactive).
The same measure, in the same setting: then `COc1csc(/C=N/NC(=O)c2[nH]c3ccc(Br)cc3c2-c2ccccc2)c1`, with -18% (active); and `CCOC(=O)N/C(=C1/OCCN1C)[P+](c1ccccc1)(c1ccccc1)c1ccccc1`, with -11.4% (active).
In the case of `COc1ccc(/C=C/C(=O)c2ccc(S(=O)(=O)NCCNc3nc(Nc4ccc(F)cc4)nc(N(C)C)n3)cc2)cc1`, the growth was -3.57% (active).
For `N#Cc1c(NC(=O)c2ccc(C(F)(F)F)c(Cl)c2)sc2c1CCC(=O)C2`, the growth is -71.2% (active).
Take `O/N=C(\CSc1nnc(-c2c[nH]c3ccccc23)n1-c1ccccc1)c1ccc(Cl)cc1`: the growth is -85.1% (active).
Same read-out and setting: then `CN1CCCN(Cc2ccc(C(=O)Nc3cccc(Nc4ccc5c(O)cccc5n4)c3)cc2C(F)(F)F)CC1`, with -94.5% (active).
Take `O=c1[nH]c2ccccc2cc1CSc1ccc(Nc2nccc(-c3ccc(C(F)(F)F)cc3)n2)cc1`: the growth is -17.5% (active).
The same measure, in the same setting: as for `COc1ccccc1[C@H]1C(C(=O)c2ccc(Cl)cc2)C2(N[C@@H]1c1ccccc1)C(=O)Nc1ccc(Cl)cc12` (some centres not stated), the figure is -43.9% (active); as for `N#Cc1c(Cl)nc(SCc2ccc(F)cc2)nc1-c1ccc(F)cc1`, 112% (inactive); as for `Cc1cc2c(c(O)c1Br)-c1ncoc1C(=O)[C@]1(C)CC[C@H](C(C)C)[C@H]21`, 20.3% (inactive).
On to `O=C1Nc2ccc(Cl)cc2/C1=C/c1ccc(OCc2ccccn2)cc1`, for which the growth was 50.4% (inactive).
Still for that read-out and setting: then `O=c1[nH]c2ccccc2cc1CSc1ccc(Nc2nccc(-c3ccc4c(c3)OCO4)n2)cc1`, with 72.5% (inactive).
